The text below walks through data of PubChem BioAssay.

The assay can be described thus: sensitizers of A549 cells to miR-34 induction, primary screen, imaging, A549 dox-inducible miR-34, nuclei and caspase counts (AID 1347080). Also: test concentration not given here. The following applies: A549 miR-34 inducible, Hoechst nuclei count, 48 h; measured here: relative caspase fold change +Dox/-Dox.
In the case of `CNS(=O)(=O)c1ccc(NC(=O)c2ccccc2C(=O)O)cc1` (tested in a mixture with another compound), the fold change was found to be 3.2.
As for `CC(C)=CCC/C(C)=C/CC1=C(C)C(=O)c2ccccc2C1=O`, the figure is 0.847.
Consider `CC/C=C\C/C=C\C/C=C\C/C=C\C/C=C\CCCC(=O)OCC`, for which the fold change turned out to be 1.98.
Turning to `CC1OC(O[C@H]2/C=C/C=C/C=C/C=C/C=C/C=C/C=C/[C@H](C)[C@@H](O)[C@@H](C)[C@H](C)OC(=O)CC(O)CC(O)CCC(O)C(O)CC(O)CC3(O)C[C@H](O)C(C(=O)O)C(C2)O3)C(O)[C@H](N)C1O` (some centres undefined), the fold change came out at 0.836.
Consider `CCC(=O)O[C@H]1CCC2C3CCc4cc(O)ccc4C3CC[C@@]21C` (some centres undefined), for which the fold change is 2.49.
For `CC(=O)OCC(=O)[C@@]1(O)CC[C@H]2[C@@H]3CCC4=CC(=O)CC[C@]4(C)C3(F)C(=O)C[C@@]21C` (some centres undefined) the value was 1.05; for `CC(C)[N+]1(C)[C@@H]2CC[C@@H]1CC(OC(=O)C(CO)c1ccccc1)C2` (some centres undefined), 1.32; for `Nc1ncnc2c1ncn2C1O[C@H](CO)[C@@H](O)[C@@H]1O` (some centres undefined), 1.24.
For `CO[C@H]1CC(O[C@@H]2/C(C)=C/C[C@@H]3C[C@@H](C[C@]4(CC[C@H](C)[C@@H](C5CCCCC5)O4)O3)OC(=O)[C@@H]3C=C(C)/C(=N/O)[C@H]4OC/C(=C\C=C\[C@@H]2C)[C@]43O)O[C@@H](C)C1O` (some centres undefined) the value was 3.74.
